Screening results: PubChem BioAssay, several laboratories
An excerpt weighted towards active compounds, which were near 1.5% of everything screened.
ABCB6 inh 2: human ABCB6 transporter inhibition; Q9NP58; K562-ABCB6 porphyrin accumulation, flow cytometry, 1 h; hits give low values; fluorescence ratio to DMSO, % at 10 µM; 0.19% of 360,000 active; AID 602162;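 active means fluorescence ratio to DMSO below 75%, the collection mean minus 3 SD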;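 further: signal is porphyrin accumulated inside mitochondria; lower ratio means ABCB6 inhibition with less porphyrin fluorescence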
ANO1 block: mouse TMEM16A channel inhibition, primary screen; Q8BHY3; 1.2% of 310,000 active; HEK293 TMEM16A/YFP iodide influx fluorescence, ionomycin; normalized B-score (activity score, 25-100; higher = stronger inhibition) at 10 µM;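 active means ratio plate-corrected score three or more library SD toward inhibition, starting fluorescence score within five deviations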;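 further: score derived from kinetic fluorescence span divided by baseline fluorescence per well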
Target sequence (Q8BHY3 whole entry, looked up): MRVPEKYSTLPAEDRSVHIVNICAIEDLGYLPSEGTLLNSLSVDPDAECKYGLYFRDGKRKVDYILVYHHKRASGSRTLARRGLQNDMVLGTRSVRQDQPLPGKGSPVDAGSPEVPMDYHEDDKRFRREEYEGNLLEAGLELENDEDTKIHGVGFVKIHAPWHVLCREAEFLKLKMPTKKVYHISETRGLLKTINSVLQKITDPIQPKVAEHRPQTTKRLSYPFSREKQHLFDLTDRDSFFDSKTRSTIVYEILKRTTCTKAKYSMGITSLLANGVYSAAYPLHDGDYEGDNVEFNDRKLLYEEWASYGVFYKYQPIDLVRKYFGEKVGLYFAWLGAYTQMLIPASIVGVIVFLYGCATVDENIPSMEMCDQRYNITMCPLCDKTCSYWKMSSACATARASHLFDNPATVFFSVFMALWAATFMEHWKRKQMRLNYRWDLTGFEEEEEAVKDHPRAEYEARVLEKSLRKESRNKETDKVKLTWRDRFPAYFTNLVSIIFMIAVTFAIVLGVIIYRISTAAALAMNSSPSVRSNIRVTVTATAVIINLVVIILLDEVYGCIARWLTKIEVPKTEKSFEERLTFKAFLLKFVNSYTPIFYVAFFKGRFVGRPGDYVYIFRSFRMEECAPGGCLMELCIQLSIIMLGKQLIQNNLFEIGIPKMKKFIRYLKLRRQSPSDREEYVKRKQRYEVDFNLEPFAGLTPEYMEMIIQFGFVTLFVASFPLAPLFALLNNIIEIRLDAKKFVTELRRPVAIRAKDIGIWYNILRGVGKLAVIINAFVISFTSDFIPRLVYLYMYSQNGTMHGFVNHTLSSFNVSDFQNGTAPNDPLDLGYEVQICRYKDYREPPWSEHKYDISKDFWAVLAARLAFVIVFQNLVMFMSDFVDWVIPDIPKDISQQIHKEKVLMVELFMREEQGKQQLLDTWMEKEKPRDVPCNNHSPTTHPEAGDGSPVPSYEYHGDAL
TMEM16A act: activates or potentiates the mouse TMEM16A chloride channel; Q8BHY3; AID 623877; B-score at 10 µM; 0.3% of 340,000 active; HEK293 TMEM16A/YFP-H148Q/I152L, iodide quench fluorescence; hits give low values;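 active means fluorescence-ratio B-score plate-corrected deviation score at least 3 library SD below zero, with starting fluorescence score within 5 deviations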;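 further: channel opened by trigger with iodide after compound preincubation; score built on the fluorescence ratio of max minus min over baseline; more negative score means more quench and so TMEM16A activation or potentiation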
DAGLB inhibitor: diacylglycerol lipase beta (human) inhibition | Q8NCG7 | HEK293T DAGLB membrane lysate, EnzChek fluorogenic substrate | AID 504411 | inhibition, % at 5.17 µM | 0.059% of 340,000 active; in the data active means inhibition above about 34%
iPSC survival up: enhancers of human iPSC single-cell survival | hiPSC single-cell survival, ATPlite luminescence; 100% = ROCK inhibitor wells, 0% = DMSO | survival enhancement, % at 20 µM | 0.044% of 360,000 active | AID 602274; in the data active means survival enhancement above about 18%;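 further: cells exposed to compounds for 16 hours before the ATP read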
A number is an active result; i = inactive; nt = not tested or not shown.

SMILES | ABCB6 inh 2 | ANO1 block | TMEM16A act | DAGLB inhibitor | iPSC survival up
CCCCn1cnc2c(SCc3ccccc3Cl)nc(N)nc21 | i | nt | i | i | i
CC(C)(C)n1cnc2cc(NCc3ccc(Br)cc3)ccc21 | i | i | -9 | i | i
O=C(CCC1CCCC1)Nc1ccccc1-c1ccccc1 | i | i | i | i | i
O=C(c1ccc(CSc2nc3ccncc3[nH]2)cc1)N1CCN(c2cccc(Cl)c2)CC1 | i | 100 | i | i | i
CC1=C(C(=O)N2CCOCC2)CC(CC(=O)NCCCCc2ccccc2)C(=O)N1Cc1ccc(C(C)(C)C)cc1 (stereo unspecified) | i | nt | nt | i | i
Cc1nn2c3ccccc3n(Cc3ccccc3)c2nc1=O | i | i | -20.4 | i | i
COc1cccc(N2CCN(CC(=O)Nc3nnc(-c4ccccc4)s3)CC2)c1 | i | 25 | i | i | i
COc1ccc(-n2nnnc2SCC(=O)Nc2c(C)n[nH]c2C)cc1 | i | nt | i | i | i
CCC(=O)Nc1cc(SCCO)cc([N+](=O)[O-])c1 | i | 100 | i | i | i
COc1cccc(CN(C)C(=O)CNC(=O)c2ccc(-c3ccccc3)cc2)c1OC | i | 100 | i | i | i
Cc1c(/C=N/NC(=O)C(NC(=O)c2ccc3c(c2)OCO3)C(C)C)c2ccccc2n1C (stereo unspecified) | i | i | -5.74 | i | i
CCOC(=O)C(C)On1c(-c2cccc(Cl)c2)nc2ccc([N+](=O)[O-])cc21 (stereo unspecified) | i | 100 | i | i | i
Cn1cc(C(=O)c2ccc(Cl)cc2)cc1-c1nc2ccccc2n1C | i | 100 | i | i | i
C=CCNC(=O)C1CC(=O)N(c2ccc(OCC(=O)Nc3c(C)cccc3C)cc2)C1 (stereo unspecified) | i | i | i | i | i
COC(=O)c1ccc(COC(=O)c2[nH]c(C)c(C(C)=O)c2C)o1 | i | 100 | i | i | i
Cc1ccc(-c2nnc(N3CCC(C)CC3)c3ccccc23)cc1 | i | i | i | i | i
COc1ccc(CNC(=O)CN(C)Cc2ccc(C(C)(C)C)cc2)cc1 | i | i | i | i | i
Fc1ccc(NC(=S)Nc2ccc(F)c(Cl)c2)cc1Cl | i | 100 | -10 | i | i
COc1ccc(CS(=O)(=O)/C(Cl)=C(/Cl)C(=O)Nc2ccc(OC)nc2)cc1 | i | i | i | i | 37
CCOC(=O)c1c(NC(=O)CCc2ccc(CC)o2)sc(C)c1C | i | i | i | i | i
CC(NC(=O)Cc1ccc(-c2ccccc2)cc1)c1ccccc1 (stereo unspecified) | i | i | -18 | i | i
Cc1cc(OCC(=O)NCCc2ccc(S(N)(=O)=O)cc2)c2c(C)cc(=O)oc2c1 | i | i | i | i | i
CC(C)C[C@H](NC(=O)c1[nH]cnc1C(=O)Nc1ccccc1F)C(=O)OC(C)(C)C | i | nt | nt | i | i
CNc1cncc(-c2ccc(O)cc2C)n1 | i | nt | nt | nt | i
COc1ccc(CC(=O)N2N=C(c3ccncc3)CC2(O)C(F)(F)F)cc1 (stereo unspecified) | i | i | i | i | 29
SMILES | ABCB6 inh 2 | ANO1 block | TMEM16A act | DAGLB inhibitor | iPSC survival up
O=C(NCCc1ccccc1)C(c1cccs1)N(C(=O)CCl)c1ccc(Cl)cc1 (stereo unspecified) | 33 | i | i | i | i
Cc1ccc(O)c(C2=NNC(O)(C(F)(F)F)C2)c1 (stereo unspecified) | i | 25 | i | i | i
CC(=O)Nc1cncc(-c2cccc(N(C)C)c2)n1 | i | nt | nt | nt | i
Cc1cccc(NC2=C/C(=N/S(=O)(=O)c3cccs3)c3ccccc3C2=O)c1 | i | i | i | i | i
C/C(N)=C(/C#N)C(=O)COC(=O)CC1CCCC1 | i | i | i | i | i
Cc1ccc(-c2nnc(SCCC(=O)N3CCOCC3)o2)cc1 | i | i | -39 | i | i
CC(Oc1ccc(Cl)cc1Cl)c1nc(-c2ccc(NC(=O)c3ccncc3)cc2)no1 (stereo unspecified) | i | 25 | i | i | i
Cc1ccc(NCSc2ccc(Cl)cc2)cc1 | i | nt | i | i | i
COC(=O)c1ccc(COc2ncnc3ccccc23)o1 | i | i | i | i | i
CN1CCN(c2oc(Cc3cccc4ccccc34)nc2C#N)CC1 | i | i | i | i | i
CCCCOCCCNC(=O)C[C@@H]1C[C@@]2(C(=O)OCC)CCCC=C2N(Cc2ccc(Cl)cc2Cl)C1=O | i | nt | nt | nt | i
COc1ccc(Cl)cc1NC(=S)NCCSc1ccc(C)cc1 | i | 100 | i | i | i
COc1cc(O)c(CC=C(C)C)c(O)c1C(=O)CCc1ccc(O)cc1 | i | i | i | i | i
CCCCCCCCCCCCCCCC[n+]1cccc2ccccc21 | i | 100 | i | i | i
CC(=O)Nc1ccc(OCC(O)CN2CCN(S(=O)(=O)c3ccc(NC(C)=O)cc3)CC2)cc1 (stereo unspecified) | i | 100 | i | i | i
COc1cc2c(cc1OC)C1=C(C#N)CCC(=NC(=O)c3ccco3)N1CC2 | i | i | i | i | i
CC(NC(=O)CN1CCCC1)C12CC3CC(CC(C3)C1)C2 (stereo unspecified) | i | i | i | i | i
CCn1cnc2cc(NCc3ccc(OC)cc3)ccc21 | i | i | i | i | i
Cc1cc(-c2ccccc2)nc2cc(C(N)=O)nn12 | 6.0 | i | i | i | i
COc1ccc(NC(=O)/C(Cl)=C(/Cl)S(=O)Cc2ccccc2)cn1 (stereo unspecified) | 25 | i | i | i | i
Cc1ccnc(NS(=O)(=O)c2ccc(NS(=O)(=O)c3cc(Cl)ccc3Cl)cc2)n1 | i | i | -29 | i | i
O=[N+]([O-])c1ccc(O)c(Nc2ncnc3ccc(Br)cc23)c1 | i | 100 | i | i | i
N#Cc1nc(Cc2cccc3ccccc23)oc1N1CCCCC1 | i | 100 | -23 | i | i
CCN1C/C(=N\S(=O)(=O)/N=C2\CN(CC)C(=O)N2CC)N(CC)C1=O | i | i | -8.2 | i | i
Cc1nnc(N2CCC(C(=O)NC3CCC(C)CC3)CC2)c2nn(-c3ccc(Cl)cc3)c(C)c12 (stereo unspecified) | i | 100 | i | i | i
CC(C)N(C(=S)Nc1cccc(C(F)(F)F)c1)C(C)c1ccccn1 (stereo unspecified) | i | 100 | i | i | i
O=c1oc2ccccc2c(Nc2cc3ccccc3cc2O)c1[N+](=O)[O-] | i | 100 | i | i | i
COc1ccc2c(c1)c(CC(=O)NCc1cc([N+](=O)[O-])ccc1O)c(C)n2C(=O)c1ccc(Cl)cc1 | i | 100 | i | i | i
COc1cccc(CNC(=O)CN2C(=O)NC(c3ccccc3)(c3ccccc3)C2=O)c1 | i | nt | i | i | i
O=C(CSc1ccccc1)NCCCN1CCOCC1 | i | i | -11 | i | i
